78 compounds from PubChem BioAssay AID493170 (National Center for Advancing Translational Sciences (NCATS), 2011) can be followed below.

Inconclusive results are not listed. Where a call stands in place of a potency, no number is given. Calls of active or inactive are those of the source. The call rests on the fitted dose curve; in most records, active means well fitted inhibition curve with a large enough effect; inconclusive means small, poorly fitted or top-dose-only effect, or effect the other way; inactive means flat fitted curve, though single readings scatter.

The assay has as its target Ubiquitin carboxyl-terminal hydrolase 2 (Homo sapiens) (UniProt O75604). Briefly: Ub-rhodamine 110 based assay for inhibitors Ubiquitin-specific Protease USP2a. Further: nearly all actives have a fitted effect of over 50% in size. Conditions: USP2a Ub-rhodamine110 cleavage, fluorescence; series mostly up to 38.3 µM. In outline:
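Kinetic fluorescence (485/531 nm) read each minute over 7 min after adding Ub-Rhod110 (150 nM final) to USP2a (5 nM final). The enzyme had 30 min RT exposure to compounds beforehand in Tris pH 8.0 buffer with CaCl2, CHAPS and beta-ME.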
Potency means the concentration at half of the fitted maximal effect.

Chain of Ubiquitin carboxyl-terminal hydrolase 2 (Homo sapiens) (O75604 whole entry, looked up): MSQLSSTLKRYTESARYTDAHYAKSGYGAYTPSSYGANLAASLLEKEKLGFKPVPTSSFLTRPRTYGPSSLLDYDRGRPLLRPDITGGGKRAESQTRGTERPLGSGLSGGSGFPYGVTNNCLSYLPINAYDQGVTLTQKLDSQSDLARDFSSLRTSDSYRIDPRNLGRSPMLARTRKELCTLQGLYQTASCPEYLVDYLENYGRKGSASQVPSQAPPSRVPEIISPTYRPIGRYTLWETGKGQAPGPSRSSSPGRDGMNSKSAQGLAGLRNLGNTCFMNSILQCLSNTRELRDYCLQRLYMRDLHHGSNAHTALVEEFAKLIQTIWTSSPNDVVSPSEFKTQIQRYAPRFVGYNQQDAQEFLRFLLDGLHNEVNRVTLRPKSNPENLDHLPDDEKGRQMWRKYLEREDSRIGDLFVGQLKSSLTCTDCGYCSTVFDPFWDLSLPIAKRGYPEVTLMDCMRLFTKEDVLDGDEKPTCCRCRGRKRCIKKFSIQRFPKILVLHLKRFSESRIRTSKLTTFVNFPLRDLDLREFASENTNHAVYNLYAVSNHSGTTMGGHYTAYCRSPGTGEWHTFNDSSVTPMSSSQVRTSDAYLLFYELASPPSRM

Consider `CCCCc1ccc(/C=C2/C(=O)ON=C2c2ccccc2)s1`, for which the Potency result was “inactive”.

For `CCn1nc(C(=O)N[C@@H](CCSC)c2nc3ccccc3[nH]2)c2ccccc2c1=O`, the Potency entry was “inactive”.

Consider `Cc1ccc(N(CC(=O)Nc2ccc(S(=O)(=O)N3CCOCC3)cc2)S(C)(=O)=O)cc1C`, for which the Potency entry is “inactive”.

As for `O=C(Nc1nnc(SCCC2OCCO2)s1)C1CC(=O)N(c2ccc(F)cc2)C1` (stereo not drawn), the Potency was 7.94 µM (active).

For the compound `CCc1cc2c(=O)c(-n3cnc4ccccc43)coc2cc1O`, the Potency result was “inactive”.

Regarding `c1ccc(Nc2c3c(nc4ncnn24)CCC3)cc1`, the Potency result is “inactive”.

`COc1ccc(-c2cc(C(F)(F)F)nc(S(C)(=O)=O)n2)cc1`: the Potency entry was “inactive”.

For `Cc1c(N=C/C=C2\N(C)c3ccccc3C2(C)C)c(=O)n(-c2ccccc2)n1C`, the Potency entry was “inactive”.

Regarding `N=C1/C(=C\c2ccc(-c3cccc(Cl)c3)o2)C(=O)N=C2SC=C(c3ccccc3)N12`, the Potency was 11.2 µM (active).

For `Cc1cccc(NC(=O)NCc2ccc3c(c2)cc(C)n3C)c1`, the Potency result was “inactive”.

Take `CCn1cc(C(=O)N2CCOCC2)c(=O)c2cc(S(=O)(=O)N(C)C)ccc21`: the Potency entry was “inactive”.

On to `COC(=O)C1Sc2[nH]c(=O)sc2C(c2ccc(Cl)cc2)C1C(=O)OC` (stereo not drawn), for which the Potency entry was “inactive”.

For the compound `Cc1cc(-c2csc(NC(=O)c3ccc(=O)[nH]c3)n2)c(C)n1Cc1ccccc1`, the Potency was 12.6 µM (active).

For the compound `Cc1ccccc1OCCn1nc(C(=O)O)c2ccccc2c1=O`, the Potency entry was “inactive”.

Consider `COc1cc(OC)cc(-c2c(C#Cc3ccsc3)c3cc(-c4ccc(OC)c(OC)c4)ccc3n2C)c1`, for which the Potency entry was “inactive”.

Regarding `O=C(Nc1cccc(C(F)(F)F)c1)/C(=C\c1ccco1)NC(=O)c1cccs1`, the Potency result is “inactive”.

Consider `O=C(CNC(=O)C1CCCCC1)NC1=NCCS1`, for which the Potency result is “inactive”.

As to `O=C(O)c1cccc2c1C(=O)c1ccc(-c3ccc(F)cc3OCc3ccccc3)cc1S2(=O)=O`, the Potency was 11.2 µM (active).

For `Cc1cccc(NCc2nc(-c3ccccc3)no2)c1`, the Potency result is “inactive”.

Turning to `CC(C)(C)NC(=O)C(c1ccco1)N(C(=O)c1ccc(CN2CCOCC2)o1)c1ccccc1` (stereo not drawn), the Potency result was “inactive”.

As for `CC(C)(C)c1cc(Br)ccc1OCC(=O)Nc1ncn[nH]1`, the Potency result is “inactive”.

Turning to `COc1ccc(NC(=O)CSc2nc(O)cc(=O)n2-c2ccc(OC)cc2)cc1`, the Potency is 11.2 µM (active).

On to `O=C(CSc1ncn[nH]1)Nc1ccc(Br)cc1F`, for which the Potency entry is “inactive”.

In the case of `O=C(Nc1cnn(Cc2ccccc2)c1)c1nc2ncccn2n1`, the Potency result was “inactive”.

On to `Cn1c(C(=O)NCCN2CCOCC2)cc2c(=O)n(C)c3ccccc3c21`, for which the Potency result is “inactive”.

Turning to `COc1ccc(/C=C2\SC(=O)N(CCC(=O)Nc3ccc(S(=O)(=O)Nc4nccs4)cc3)C2=O)cc1`, the Potency was 10 µM (active).

On to `COc1ccc(-c2nc(C#N)c(NCC3CCCO3)o2)cc1OC` (stereo not drawn), for which the Potency result is “inactive”.

As for `CC(C)(C)CC(C)(C)c1ccc(OCCOCC[N+](C)(C)Cc2ccccc2)cc1`, the Potency entry is “inactive”.

Take `COC(=O)C1CCN(C(=O)COC(=O)CC(NC(N)=O)c2ccc(Cl)cc2)CC1` (stereo not drawn): the Potency entry was “inactive”.

With `O=C1c2ccccc2CCC12N=NCC2c1ccc(Br)cc1` (stereo not drawn), the Potency result was “inactive”.

Regarding `O=C(NCC(c1cccnc1)N1CCN(c2ccc(F)cc2)CC1)OCc1ccccc1` (stereo not drawn), the Potency entry was “inactive”.

With `O=C(O)CP(=O)(c1ccccc1)c1ccccc1`, the Potency result is “inactive”.

For `Cc1nc(NC(C)C)c2cnn(CCc3ccccc3)c2n1`, the Potency entry was “inactive”.

Regarding `CCOc1ccc(Cn2nnc(C(=O)NCc3ccccc3)c2N)cc1`, the Potency result was “inactive”.

Turning to `O=C(c1cc(-c2ccco2)on1)N1CCc2ccccc2C1`, the Potency was 10 µM (active).

As to `Cc1noc(NS(=O)(=O)c2ccc(N3CC(O)=C(c4ccccc4)C3=N)cc2)c1C`, the Potency result is “inactive”.

In the case of `COc1cccc(-n2c(SCc3cc(=O)oc4cc(O)c(O)cc34)nc3ccccc3c2=O)c1`, the Potency was 1.58 µM (active).

With `Nc1ccccc1S(=O)(=O)NC1=NCCCCC1`, the Potency result was “inactive”.

Take `COC(=O)c1c(O)c2c([nH]c1=O)CCCC2`: the Potency entry was “inactive”.

Regarding `COc1cccc(-c2csc3nnc(SCC(=O)NCc4cccs4)n23)c1`, the Potency entry was “inactive”.

Regarding `C[C@H](CO)N1C[C@H](C)[C@@H](CN(C)S(=O)(=O)c2cccs2)Oc2c(NC(=O)Nc3ccc4c(c3)OCO4)cccc2C1=O`, the Potency result is “inactive”.

Turning to `CN(C)C=Nc1ncc2c3ccccc3n(CCN(C)C)c2c1C#N`, the Potency entry is “inactive”.

In the case of `CC(=O)N1CCCc2cc(S(=O)(=O)CCC(=O)N3CCN(c4cccc(C)c4)C(C)C3)ccc21` (stereo not drawn), the Potency result was “inactive”.

Consider `N#CCc1ccc(NC(=O)/C=C/c2ccc([N+](=O)[O-])o2)cc1`, for which the Potency was 10 µM (active).

For `O=C(Nc1ncccc1Cl)c1cccc(F)c1`, the Potency result was “inactive”.

`CCn1c(=O)c(C(=O)Nc2ccccc2S(N)(=O)=O)c(O)c2ccccc21`: the Potency is 5.62 µM (active).

As for `COc1ccc(C(=O)C[N+]2(C)CCOCC2)cc1`, the Potency result is “inactive”.

With `Nn1c(Nc2ccccc2)nc2ccccc2c1=O`, the Potency result is “inactive”.

In the case of `CC1CCCC(N2CCN(C(=O)c3cccc(F)c3)CC2)C1` (stereo not drawn), the Potency result was “inactive”.

Turning to `COc1ccc(/C=C2\SC(=O)N(CC(=O)Nc3cccc(C)c3)C2=O)cc1O`, the Potency was 8.91 µM (active).

Take `C=C(C)COc1ccc(-c2[nH]ncc2Oc2ccccc2OCC)c(O)c1`: the Potency result is “inactive”.

Take `COc1ccc(C(=O)Nc2ccc(N3CCCC3)cc2)cc1OC`: the Potency result is “inactive”.

Turning to `Cc1ccc(NC(=O)COC(=O)c2ccc(NC(=O)CC#N)cc2)cc1S(=O)(=O)N1CCOCC1`, the Potency is 10 µM (active).

With `NS(=O)(=O)c1ccc(N=Nc2c(O)c(C(=O)O)cc3ccccc23)cc1`, the Potency is 5.62 µM (active).

As for `COc1ccc(CC(NC(C)=O)C(=O)NC2CCN(c3nc(C)cc(C)c3C#N)CC2)c(OC)c1` (stereo not drawn), the Potency result is “inactive”.

As for `O=C(CSc1nc(N2CCCCC2)nc(N2CCCCC2)n1)N1CCN(c2ccccc2)CC1`, the Potency result is “inactive”.

Turning to `CC1(C(=O)O)Sc2[nH]c(=O)sc2C2c3ccccc3OC(=O)C21` (stereo not drawn), the Potency result was “inactive”.

On to `Cc1noc(/C=C/c2ccco2)c1S(=O)(=O)N1CCC(C(=O)N(C)Cc2ccccc2)CC1`, for which the Potency was 10 µM (active).

Regarding `COc1ccc(CCN2CC(C#N)=C3c4cc(OC)c(OC)cc4CCN3C2)cc1OC`, the Potency entry was “inactive”.

Turning to `O=C(CSCCO)Nc1cccc2ccccc12`, the Potency entry is “inactive”.

Turning to `COCc1c(C(=O)OCC(=O)c2c(N)n(CC(C)C)c(=O)n(C)c2=O)oc2ccccc12`, the Potency result is “inactive”.

Consider `COc1ccc(C2CC(=O)N3CN(c4ccccc4F)CSC3=C2C#N)cc1OC` (stereo not drawn), for which the Potency entry is “inactive”.

For the compound `Cc1cccc2c1N(CCCOc1ccc(C(C)(C)C)cc1)C(=O)C2=O`, the Potency result was “inactive”.

For `O=C(Nc1nc(-c2ccco2)c(-c2ccco2)s1)c1ccc(F)cc1F`, the Potency is 10 µM (active).

With `CSc1cccc(NC(=O)c2ccccc2N(C)S(C)(=O)=O)c1`, the Potency entry is “inactive”.

On to `Cc1ccccc1C(=O)Nc1ccc2nc3n(c(=O)c2c1)CCC3`, for which the Potency entry was “inactive”.

For the compound `N#CNC(=Nc1cccc(F)c1)SCc1cccc(F)c1`, the Potency entry was “inactive”.

In the case of `Nc1nc(NCCO)nc(NCC2CCCO2)c1[N+](=O)[O-]` (stereo not drawn), the Potency result was “inactive”.

As to `CCN(CC)CCNc1nc(-c2ccccc2)c2c(c1C#N)CC(C)(C)OC2`, the Potency result is “inactive”.

With `COC(=O)c1ccc(NC(=O)CSC2=Nc3ccccc3C3CC=NN23)cc1` (stereo not drawn), the Potency result was “inactive”.

As to `O=C1CS/C(=C/C(=O)c2ccccc2)N1`, the Potency result is “inactive”.

`NC(=O)CC(NC(=O)Cc1ccc(Br)cc1)c1ccc(N2CCC(Cc3ccccc3)CC2)c([N+](=O)[O-])c1` (stereo not drawn): the Potency entry is “inactive”.

Turning to `COC(=O)c1c(N2C(=O)CCC2=O)sc2c1CCCC2`, the Potency entry is “inactive”.

For `CC(C)(C)C1C=C(Sc2ccccc2)C(=O)O1` (stereo not drawn), the Potency result is “inactive”.

`CC(C)(C)NC(=O)CSc1nc(O)cc(=O)n1-c1ccccc1F`: the Potency entry is “inactive”.

On to `Cc1ccc(C)c(OCC(=O)Nc2cc(NC(=O)COc3cc(C)ccc3C)cc(C(=O)O)c2)c1`, for which the Potency was 11.2 µM (active).

Take `CCCCCCCCCCOC(=O)Cn1c(COc2ccccc2OC)[n+](C)c2ccccc21`: the Potency entry was “inactive”.

On to `C[C@@H]1CN([C@@H](C)CO)C(=O)c2cc(NC(=O)CCC(F)(F)F)ccc2O[C@H]1CN(C)S(=O)(=O)c1ccc(Cl)cc1`, for which the Potency entry is “inactive”.
